Data: PubChem BioAssay AID770 (SRMLSC, 2007)
Fewer than 10 of roughly 3,300 compounds were called active.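 The calls were made as follows: active = growth inhibition above 90% in viable cell count at a single dose; inactive = growth inhibition below 90%.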 Not all results are given here.

Assay: HT29 colon tumor cell growth inhibition, primary screen, imaging, high content imaging, 24 h, CellTiter-Glo (AID 770);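 as to condensed nuclei: share of cells whose nuclear area falls below control median minus 1.5 SD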
Details: HT29 cell number by imaging, at 10 µM, stronger effect = higher value; for condensed nuclei: measured here: percent cells with condensed nuclei
[1] = measured here: ATP CellTiter-Glo viability

| Structure (SMILES) | growth inhibition | growth inhibition [1] [%] | condensed nuclei [%] |
| --- | --- | --- | --- |
| COc1ccc(/C(O)=C2/C(=O)C(=O)N(c3ncccn3)C2c2ccc(OC)c(OC)c2)cc1 (stereo unspecified) | 59.3% (inactive) | 10.6 | 4.07 |
| CCN(CC)c1ccc2cc(C(=O)Nc3ccccn3)c(=O)oc2c1 | 6.44% (inactive) | -4.18 | 2.75 |
| O=C(NCCN1CCCCC1)c1ccc(=O)oc1 | -6.93% (inactive) | -12.9 | 2.43 |
| Nc1nnc(CSCc2ccc(F)cc2)s1 | -13.9% (inactive) | -8.17 | 3.43 |
| CCOC(=O)C1=C(C)NC(SCC(=O)Nc2nc(C)cs2)=C(C#N)C1c1cccs1 (stereo unspecified) | 7.8% (inactive) | 22.8 | 5.36 |
| COc1cccc2c1C(=O)c1c(O)c3c(c(O)c1C2=O)C[C@@](O)(C(=O)CO)C[C@@H]3O[C@H]1C[C@H](N)[C@H](O)[C@H](C)O1 | 84.2% (inactive) | 0 | 0 |
| COc1cc(-c2nn3c(COc4ccccc4)nnc3s2)cc(OC)c1OC | 56.5% (inactive) | 9.54 | 5.76 |
| COc1ccc(OC)c(NC(=O)CSc2nnc(-c3ccco3)n2-c2ccc(C(=O)O)cc2)c1 | 5.68% (inactive) | -8.2 | 4.63 |
| COC(=O)c1ccc(C2/C(=C(/O)c3ccc(OC)cc3)C(=O)C(=O)N2c2cc(C)on2)cc1 (stereo unspecified) | 8.36% (inactive) | 6.44 | 3.44 |
| O=C1C(=O)N(CCCn2ccnc2)C(c2ccccn2)/C1=C(/O)c1ccccc1 (stereo unspecified) | 20.5% (inactive) | -11.5 | 3.21 |
| COc1cc(-c2cc(C(F)(F)F)n3ncc(C(=O)O)c3n2)cc(OC)c1OC | -25.6% (inactive) | -14.3 | 2.49 |
| Cn1c(NCC(O)c2ccccc2)nc2c1c(=O)n(Cc1ccc(Cl)c(Cl)c1)c(=O)n2C (stereo unspecified) | 46.1% (inactive) | 22.7 | 1.95 |
| C/C(=N\O)C(=O)NCCCNCCCN(C)C | 28.6% (inactive) | 10.3 | 4.53 |
| CCCCN(C(=O)CCC(=O)O)C1CC(=O)N(c2ccc(OCCC)cc2)C1=O (stereo unspecified) | 20.1% (inactive) | 7.14 | 1.69 |
| CN1CC(=O)Nc2ccc(F)cc2C1=O | 2.67% (inactive) | -9.28 | 13.9 |
| CCCCCCc1cc2cc(-c3nnc(-c4ccccc4O)o3)c(=O)oc2cc1O | 47% (inactive) | 17.7 | 6.21 |
| Nc1nonc1-c1noc(N2CCOCC2)n1 | -12.5% (inactive) | -12.3 | 1.72 |
| CCOC(=O)C(NC=O)(NC(C)(C)C)C(=O)OCC | -28.5% (inactive) | -6.54 | 2.61 |
| CCn1c(-c2ccco2)n[nH]c1=S | 2.65% (inactive) | -3.63 | 3.02 |
| CN(C)CCCN1c2ccccc2Sc2ccc(C(F)(F)F)cc21 | 62.5% (inactive) | 40.5 | 4.92 |
| CC(C)OC(=O)CC1=NC(=O)CS1 | -22% (inactive) | -8.97 | 3.69 |
| CC(C)Nc1nc(NC(C)C)nc(N(C)n2cnnc2)n1 | -12.4% (inactive) | -9.08 | 2.84 |
| Cc1ccc(N2CN=c3s/c(=C\c4cccnc4)c(=O)n3C2)cc1 | 8.42% (inactive) | 6.47 | 1.92 |
| CCCCCC(=O)N1CC2(C)CN(C(=O)CCCCC)CC(C)(C1)C2=O | -27.8% (inactive) | -0.56 | 1.67 |

| Structure (SMILES) | growth inhibition | growth inhibition [1] [%] | condensed nuclei [%] |
| --- | --- | --- | --- |
| CC1(C)NC(=O)N(CC(O)COc2cc3ccccc3cc2C(=O)N2CCCCC2)C1=O (stereo unspecified) | 23.3% (inactive) | -6.38 | 4.21 |
| Cc1cc(C)nc(NC2=NCC(=O)N2c2ccccc2)n1 | -50.8% (inactive) | -10.6 | 3.13 |
| CSc1nncc(=O)[nH]1 | -17.8% (inactive) | 10.8 | 1.83 |
| COc1ccc(N2CCN(c3oc(COc4ccc(Cl)cc4)nc3C#N)CC2)cc1 | 22.4% (inactive) | 12.5 | 2.73 |
| CCOc1ccc(/C(O)=C2/C(=O)C(=O)N(CCN(CC)CC)C2c2ccco2)cc1 (stereo unspecified) | -44.4% (inactive) | -11.1 | 3.46 |
| O=S(=O)(/C=C/c1ccccc1)Nc1ccc2c(c1)OCO2 | -3.8% (inactive) | -13.4 | 3.87 |
| CCOc1nc(SCCOc2ccc(C)cc2)nc(N(C)C)n1 | -2.97% (inactive) | -13.9 | 2.83 |
| O=C(O)CCc1cc(I)c(Oc2ccc(O)c(I)c2)c(I)c1 | 4.78% (inactive) | 3.12 | 4.44 |
| COc1ccc(CNC(=O)[C@H](C)NC(=O)C2CCN(S(=O)(=O)c3ccc(C)cc3)CC2)cc1 | -1% (inactive) | -14.3 | 4.4 |
| c1ccc(N2CCN(c3nc(-c4ccccn4)nc4ccccc34)CC2)cc1 | 4.92% (inactive) | -10.8 | 11.6 |
| CCN(CC)c1ccc(C2Nc3cccc4cccc(c34)N2)c(O)c1 | 39.6% (inactive) | 11.2 | 9.18 |
| CC1(C)CC(N(Cc2ccco2)C(=O)Cc2ccccc2)CCO1 (stereo unspecified) | 12.6% (inactive) | 0.11 | 2.03 |
| N#CC1=C(SCC(=O)c2ccccc2)NC2=C(C(=O)CCC2)C1c1ccco1 (stereo unspecified) | 77% (inactive) | 12.5 | 20.4 |
| Cc1cccc(C)c1NC(=O)CSCC(=O)c1ccc(O)c(O)c1 | 24.8% (inactive) | -2.15 | 7.02 |
| CN(C)CCCN1c2ccccc2Sc2ccc(Cl)cc21 | 37.5% (inactive) | 25.5 | 5.79 |
| CCOC(=O)CSc1nc(N)c(C#N)c(-c2ccc(OC)cc2)c1C#N | -7.67% (inactive) | -12.5 | 3.97 |
| CN(C)C(=O)COn1c(SCC(=O)N(C)C)nc2ccccc2c1=O | 100% (active) | -74.5 | 7.94 |
| N#Cc1c(NCCN)nc(NCc2ccccc2)c2c1CCN(Cc1ccccc1)C2 | 48.7% (inactive) | 41.2 | 7.1 |
| Nc1ccc2oc(-c3ccccc3Cl)nc2c1 | 26.7% (inactive) | 5.57 | 11.4 |
| CCOC(=O)c1ccc(-n2c(=O)[nH]c3ccccc3c2=O)cc1 | -28.4% (inactive) | -4.1 | 4.94 |
| Cc1nc(Nc2ncc3c(n2)CCCC3=O)nc2ccccc12 | -21.1% (inactive) | -26.2 | 3.04 |
| CCN(CC)C(=O)COn1c(SCC(=O)N(CC)CC)nc2ccccc2c1=O | 28.8% (inactive) | -9.22 | 5.68 |
| CC12CN3CC(C)(CN(C1)C3c1ccc(Cl)cc1Cl)C2O (stereo unspecified) | 15% (inactive) | 0.64 | 2.07 |
